Measurements reported in the supplement of paper PMC10849652.
The full data set covers some 7,900 targets. This sample favours those with a hit. About 0.6% of all pairs of compound and target were hits. Values without a mark were called inactive.

Compound: Nc1ccccc1NC(=O)c1ccc(CNC(=O)OCc2cccnc2)cc1 [entinostat]
Experiment: log2 fold change, soluble protein after heating vs DMSO (PISA); higher = thermal stabilisation; K562 cells, 10 uM, 30 min; active = over 0.2 and 3.5 SD of the protein, either way, in both replicates (recomputed)
Method in brief: (§1)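 K562 cells (2×10^6 cells/mL) were treated with 10 μM compound for 30 min, and aliquots were heated for 3 min over 48°C-58°C. Pooled aliquots were extracted in PBS with 0.5% NP-40 at 4°C, and the supernatant after 21,000xg for 90 min was measured by TMTpro 16plex LC-MS/MS with channel sums equalised. Reported thermal stability, relative to control samples and from duplicates, is a log2 fold change.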

Chain of UniProt P30626 (P30626 whole entry, looked up): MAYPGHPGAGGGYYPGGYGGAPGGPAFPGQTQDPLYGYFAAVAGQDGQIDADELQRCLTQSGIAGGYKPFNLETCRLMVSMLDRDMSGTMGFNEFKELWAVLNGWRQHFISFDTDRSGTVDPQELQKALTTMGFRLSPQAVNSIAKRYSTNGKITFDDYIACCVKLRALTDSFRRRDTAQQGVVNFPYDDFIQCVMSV
Chain of UniProt Q8IWA5 (Q8IWA5 whole entry, looked up): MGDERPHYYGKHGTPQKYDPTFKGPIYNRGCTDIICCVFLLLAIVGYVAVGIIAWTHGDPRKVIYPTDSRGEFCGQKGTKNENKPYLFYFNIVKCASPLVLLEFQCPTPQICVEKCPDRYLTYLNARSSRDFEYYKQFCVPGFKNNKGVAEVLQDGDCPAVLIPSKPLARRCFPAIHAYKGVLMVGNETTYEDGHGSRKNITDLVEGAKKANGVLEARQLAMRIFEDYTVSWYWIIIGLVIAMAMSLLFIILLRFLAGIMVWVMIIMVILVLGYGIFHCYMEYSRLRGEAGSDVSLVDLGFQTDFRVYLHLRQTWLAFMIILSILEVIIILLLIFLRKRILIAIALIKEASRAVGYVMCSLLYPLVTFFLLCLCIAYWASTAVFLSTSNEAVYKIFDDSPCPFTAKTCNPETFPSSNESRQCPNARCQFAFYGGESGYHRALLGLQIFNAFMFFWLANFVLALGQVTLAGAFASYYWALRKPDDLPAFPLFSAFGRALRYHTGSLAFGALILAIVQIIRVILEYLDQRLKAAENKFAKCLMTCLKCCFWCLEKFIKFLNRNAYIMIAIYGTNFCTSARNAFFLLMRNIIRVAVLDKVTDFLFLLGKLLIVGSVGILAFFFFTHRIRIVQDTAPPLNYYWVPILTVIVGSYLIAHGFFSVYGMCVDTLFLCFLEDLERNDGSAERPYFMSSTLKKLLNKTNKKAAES
Chain of UniProt O60271 (O60271 whole entry, looked up): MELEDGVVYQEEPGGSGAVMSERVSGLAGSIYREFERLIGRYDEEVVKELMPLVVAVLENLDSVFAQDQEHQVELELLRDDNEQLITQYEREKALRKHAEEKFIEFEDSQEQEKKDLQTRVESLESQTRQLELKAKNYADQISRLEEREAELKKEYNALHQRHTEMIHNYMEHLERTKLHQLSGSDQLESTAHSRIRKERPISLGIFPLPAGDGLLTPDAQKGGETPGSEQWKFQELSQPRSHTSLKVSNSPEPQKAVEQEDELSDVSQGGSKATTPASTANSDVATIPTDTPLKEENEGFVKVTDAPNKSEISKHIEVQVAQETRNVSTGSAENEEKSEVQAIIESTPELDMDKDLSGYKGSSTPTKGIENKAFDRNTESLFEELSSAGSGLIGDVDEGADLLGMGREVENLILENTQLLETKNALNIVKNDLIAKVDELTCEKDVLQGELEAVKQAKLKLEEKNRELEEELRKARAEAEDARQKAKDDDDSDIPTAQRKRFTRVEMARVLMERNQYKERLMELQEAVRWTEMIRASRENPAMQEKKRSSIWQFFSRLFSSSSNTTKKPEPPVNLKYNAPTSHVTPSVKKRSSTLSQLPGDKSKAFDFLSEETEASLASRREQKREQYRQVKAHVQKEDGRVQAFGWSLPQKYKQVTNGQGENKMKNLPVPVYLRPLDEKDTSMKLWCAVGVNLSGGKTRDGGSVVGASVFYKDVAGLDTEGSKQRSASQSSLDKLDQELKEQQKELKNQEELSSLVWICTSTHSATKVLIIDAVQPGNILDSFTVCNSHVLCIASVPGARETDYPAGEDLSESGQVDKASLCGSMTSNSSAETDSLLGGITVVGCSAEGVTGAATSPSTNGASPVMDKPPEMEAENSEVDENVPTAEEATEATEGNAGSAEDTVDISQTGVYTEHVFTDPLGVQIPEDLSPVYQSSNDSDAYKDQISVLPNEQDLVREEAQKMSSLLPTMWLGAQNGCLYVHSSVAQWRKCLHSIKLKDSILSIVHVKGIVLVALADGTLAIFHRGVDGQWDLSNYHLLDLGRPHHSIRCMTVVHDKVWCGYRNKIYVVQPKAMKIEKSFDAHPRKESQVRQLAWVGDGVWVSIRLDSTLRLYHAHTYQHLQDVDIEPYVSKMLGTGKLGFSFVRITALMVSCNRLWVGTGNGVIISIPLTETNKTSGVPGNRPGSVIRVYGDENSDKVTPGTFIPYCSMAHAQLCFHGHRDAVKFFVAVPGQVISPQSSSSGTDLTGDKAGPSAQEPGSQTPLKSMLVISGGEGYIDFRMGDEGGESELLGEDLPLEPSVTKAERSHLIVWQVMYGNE
Chain of UniProt O15400 (O15400 whole entry, looked up): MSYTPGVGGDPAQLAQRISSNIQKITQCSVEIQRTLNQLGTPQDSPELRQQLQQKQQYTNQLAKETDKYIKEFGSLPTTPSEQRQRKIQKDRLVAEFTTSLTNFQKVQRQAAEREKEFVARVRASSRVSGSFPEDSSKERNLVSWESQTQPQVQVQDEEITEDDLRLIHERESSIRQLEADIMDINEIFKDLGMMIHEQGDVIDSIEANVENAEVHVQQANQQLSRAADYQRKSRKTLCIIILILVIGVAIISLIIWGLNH
Chain of UniProt Q00059 (Q00059 whole entry, looked up): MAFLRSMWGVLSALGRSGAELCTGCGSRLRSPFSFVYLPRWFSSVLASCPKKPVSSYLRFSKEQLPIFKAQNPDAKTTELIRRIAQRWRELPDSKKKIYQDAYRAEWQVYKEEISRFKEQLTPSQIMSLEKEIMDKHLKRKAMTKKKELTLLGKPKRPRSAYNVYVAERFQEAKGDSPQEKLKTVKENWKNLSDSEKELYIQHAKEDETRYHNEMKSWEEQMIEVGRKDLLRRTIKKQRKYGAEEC
Chain of UniProt Q15796 (Q15796 whole entry, looked up): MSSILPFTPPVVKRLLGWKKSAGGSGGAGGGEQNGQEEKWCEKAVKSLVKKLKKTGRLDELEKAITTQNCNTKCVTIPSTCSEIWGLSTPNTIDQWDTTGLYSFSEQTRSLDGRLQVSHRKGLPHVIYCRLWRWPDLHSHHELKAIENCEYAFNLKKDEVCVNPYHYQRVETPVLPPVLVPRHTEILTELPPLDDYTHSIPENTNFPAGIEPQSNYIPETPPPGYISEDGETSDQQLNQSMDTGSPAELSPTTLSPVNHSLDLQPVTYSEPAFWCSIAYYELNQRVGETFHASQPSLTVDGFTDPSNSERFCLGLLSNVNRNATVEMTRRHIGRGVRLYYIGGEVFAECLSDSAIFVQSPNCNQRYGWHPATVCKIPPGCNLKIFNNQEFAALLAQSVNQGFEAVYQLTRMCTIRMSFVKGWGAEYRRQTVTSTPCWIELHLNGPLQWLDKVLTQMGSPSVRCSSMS
Chain of UniProt Q8NEF9 (Q8NEF9 whole entry, looked up): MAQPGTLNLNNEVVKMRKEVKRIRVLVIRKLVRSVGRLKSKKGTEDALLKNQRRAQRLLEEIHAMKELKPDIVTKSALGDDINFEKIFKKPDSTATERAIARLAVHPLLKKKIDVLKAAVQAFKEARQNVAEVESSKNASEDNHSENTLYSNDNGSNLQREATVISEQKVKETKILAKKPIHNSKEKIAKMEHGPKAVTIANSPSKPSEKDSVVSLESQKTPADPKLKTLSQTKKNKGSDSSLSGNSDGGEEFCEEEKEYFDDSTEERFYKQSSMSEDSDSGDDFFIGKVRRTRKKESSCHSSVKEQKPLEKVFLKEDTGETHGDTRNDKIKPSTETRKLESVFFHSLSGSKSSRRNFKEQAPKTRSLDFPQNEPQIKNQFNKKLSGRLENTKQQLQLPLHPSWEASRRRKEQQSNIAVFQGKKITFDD
Chain of UniProt Q6XR72 (Q6XR72 whole entry, looked up): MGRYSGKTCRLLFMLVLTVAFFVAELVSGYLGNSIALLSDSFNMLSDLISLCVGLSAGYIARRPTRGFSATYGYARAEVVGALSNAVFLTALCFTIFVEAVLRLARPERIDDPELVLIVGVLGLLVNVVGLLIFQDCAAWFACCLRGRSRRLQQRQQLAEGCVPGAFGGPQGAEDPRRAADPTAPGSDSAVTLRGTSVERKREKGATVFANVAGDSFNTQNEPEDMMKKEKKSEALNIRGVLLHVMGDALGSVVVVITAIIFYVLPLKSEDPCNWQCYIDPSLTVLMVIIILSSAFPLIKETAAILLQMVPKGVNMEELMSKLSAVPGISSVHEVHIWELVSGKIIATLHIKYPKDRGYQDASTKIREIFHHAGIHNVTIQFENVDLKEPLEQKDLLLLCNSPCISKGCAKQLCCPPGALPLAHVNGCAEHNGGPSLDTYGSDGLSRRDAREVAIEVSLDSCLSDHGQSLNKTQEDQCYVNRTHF
Chain of UniProt Q96BZ9 (Q96BZ9 whole entry, looked up): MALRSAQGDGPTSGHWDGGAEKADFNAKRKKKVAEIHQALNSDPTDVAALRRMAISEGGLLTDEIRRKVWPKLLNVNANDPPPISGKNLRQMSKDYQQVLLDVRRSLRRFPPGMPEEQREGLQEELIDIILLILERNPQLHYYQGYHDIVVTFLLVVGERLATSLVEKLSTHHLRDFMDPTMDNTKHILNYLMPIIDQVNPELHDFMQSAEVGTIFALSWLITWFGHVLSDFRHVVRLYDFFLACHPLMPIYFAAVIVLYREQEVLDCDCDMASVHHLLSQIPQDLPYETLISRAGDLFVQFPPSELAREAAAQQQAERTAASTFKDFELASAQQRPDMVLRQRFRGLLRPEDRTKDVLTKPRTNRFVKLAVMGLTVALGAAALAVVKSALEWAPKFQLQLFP
Chain of UniProt Q5VWP2 (Q5VWP2 whole entry, looked up): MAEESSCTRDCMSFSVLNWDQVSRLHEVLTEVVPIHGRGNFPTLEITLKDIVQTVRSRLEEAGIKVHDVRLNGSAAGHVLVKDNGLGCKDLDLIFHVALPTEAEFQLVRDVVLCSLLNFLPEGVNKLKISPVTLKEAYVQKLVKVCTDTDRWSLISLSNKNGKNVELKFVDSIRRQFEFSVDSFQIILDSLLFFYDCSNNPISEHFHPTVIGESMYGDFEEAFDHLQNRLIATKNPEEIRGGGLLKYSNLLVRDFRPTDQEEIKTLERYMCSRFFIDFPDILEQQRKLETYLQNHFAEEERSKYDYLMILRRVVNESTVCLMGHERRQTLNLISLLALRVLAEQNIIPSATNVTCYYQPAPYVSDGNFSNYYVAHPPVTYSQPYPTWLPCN

For SYNE2 isoform 2 (UniProt Q8WXH0), which log2 fold change is on record?
The log2 fold change was -0.125.

SPAG9 (UniProt O60271) was tested. Which log2 fold change did it give?
Its log2 fold change is 0.034.

How did the log2 fold change turn out when SRFBP1 (UniProt Q8NEF9) was run?
Its log2 fold change is -0.071.

How did the log2 fold change turn out when SMC5 (UniProt Q8IY18) was run?
The log2 fold change was -0.033.

Which log2 fold change does the source give for SLC38A7 (UniProt Q9NVC3) here?
The log2 fold change was -0.066.

With SLC30A10 (UniProt Q6XR72) as the target, how does the log2 fold change read?
The log2 fold change was -0.003.

With TK1 (UniProt K7ERV3) as the target, how does the log2 fold change read?
Its log2 fold change is -0.071.

How did the log2 fold change turn out when SMCHD1 (UniProt A6NHR9) was run?
The log2 fold change was 0.08.

Which log2 fold change does the source give for SLC44A2 isoform 2 (UniProt Q8IWA5) here?
Its log2 fold change is -0.06.

Which log2 fold change does the source give for SYNE1 (UniProt Q8NF91) here?
Its log2 fold change is -0.027.

For TENT5C (UniProt Q5VWP2), which log2 fold change is on record?
The log2 fold change was 0.035.

With SRCAP (UniProt Q6ZRS2) as the target, how does the log2 fold change read?
The log2 fold change was 0.077.

TBC1D20 isoform 3 (UniProt Q96BZ9) was tested. Which log2 fold change did it give?
The log2 fold change was 0.026.

With STK11IP (UniProt Q8N1F8) as the target, how does the log2 fold change read?
Its log2 fold change is 0.046.

How did the log2 fold change turn out when SMAD2 (UniProt Q15796) was run?
Its log2 fold change is -0.103.

For STXBP2 isoform 3 (UniProt Q15833), which log2 fold change is on record?
The log2 fold change was 0.035.

For TGFBR1 isoform 2 (UniProt P36897), which log2 fold change is on record?
Its log2 fold change is 0.093.

With STK38L (UniProt Q9Y2H1) as the target, how does the log2 fold change read?
Its log2 fold change is 0.109.

Which log2 fold change does the source give for STARD3 (UniProt Q14849) here?
Its log2 fold change is 0.004.

With SRC isoform 2 (UniProt P12931) as the target, how does the log2 fold change read?
Its log2 fold change is 0.12.

SRSF6 (UniProt Q13247) was tested. Which log2 fold change did it give?
Its log2 fold change is -0.082.

TFAM (UniProt Q00059) was tested. Which log2 fold change did it give?
Its log2 fold change is -0.035.

SLC39A11 (UniProt Q8N1S5) was tested. Which log2 fold change did it give?
The log2 fold change was -0.016.

For TM9SF4 (UniProt Q92544), which log2 fold change is on record?
Its log2 fold change is -0.01.

Which log2 fold change does the source give for SLC25A38 (UniProt Q96DW6) here?
The log2 fold change was -0.049.

Which log2 fold change does the source give for SSBP4 (UniProt Q9BWG4) here?
Its log2 fold change is -0.084.

Which log2 fold change does the source give for TAOK3 (UniProt Q9H2K8) here?
Its log2 fold change is 0.034.

Which log2 fold change does the source give for SRI (UniProt P30626) here?
The log2 fold change was 0.058.

Which log2 fold change does the source give for SNX15 (UniProt Q9NRS6) here?
The log2 fold change was 0.061.

SRXN1 (UniProt Q9BYN0) was tested. Which log2 fold change did it give?
Its log2 fold change is -0.053.

For STX7 (UniProt O15400), which log2 fold change is on record?
Its log2 fold change is -0.028.

How did the log2 fold change turn out when SMARCA4 (UniProt P51532) was run?
Its log2 fold change is 0.012.

TATDN2 (UniProt Q93075) was tested. Which log2 fold change did it give?
The log2 fold change was 0.009.

TACC2 (UniProt O95359) was tested. Which log2 fold change did it give?
The log2 fold change was 0.035.

SOAT1 (UniProt P35610) was tested. Which log2 fold change did it give?
Its log2 fold change is 0.029.

How did the log2 fold change turn out when SP1 (UniProt P08047) was run?
Its log2 fold change is -0.005.

Compound: O=C(CCCCCCC(=O)Nc1ccccc1)NO [vorinostat]
Experiment: as above
Method in brief: as §1

How did the log2 fold change turn out when SYNE2 isoform 2 (UniProt Q8WXH0) was run?
The log2 fold change was 0.072.

How did the log2 fold change turn out when SPAG9 (UniProt O60271) was run?
Its log2 fold change is 0.023.

With SRFBP1 (UniProt Q8NEF9) as the target, how does the log2 fold change read?
Its log2 fold change is 0.009.

With SMC5 (UniProt Q8IY18) as the target, how does the log2 fold change read?
Its log2 fold change is 0.017.

How did the log2 fold change turn out when SLC38A7 (UniProt Q9NVC3) was run?
The log2 fold change was 0.11.

With SLC30A10 (UniProt Q6XR72) as the target, how does the log2 fold change read?
Its log2 fold change is -0.215.

With TK1 (UniProt K7ERV3) as the target, how does the log2 fold change read?
The log2 fold change was -0.003.

For SMCHD1 (UniProt A6NHR9), which log2 fold change is on record?
Its log2 fold change is 0.19.

SLC44A2 isoform 2 (UniProt Q8IWA5) was tested. Which log2 fold change did it give?
Its log2 fold change is -0.006.

For SYNE1 (UniProt Q8NF91), which log2 fold change is on record?
The log2 fold change was 0.114.

For TENT5C (UniProt Q5VWP2), which log2 fold change is on record?
The log2 fold change was -0.104.

With SRCAP (UniProt Q6ZRS2) as the target, how does the log2 fold change read?
The log2 fold change was -0.039.

Which log2 fold change does the source give for TBC1D20 isoform 3 (UniProt Q96BZ9) here?
Its log2 fold change is 0.033.

STK11IP (UniProt Q8N1F8) was tested. Which log2 fold change did it give?
The log2 fold change was -0.184.

With SMAD2 (UniProt Q15796) as the target, how does the log2 fold change read?
Its log2 fold change is -0.051.

With STXBP2 isoform 3 (UniProt Q15833) as the target, how does the log2 fold change read?
Its log2 fold change is 0.105.

SPIRE1 (UniProt Q08AE8) was tested. Which log2 fold change did it give?
The log2 fold change was -0.035.

TGFBR1 isoform 2 (UniProt P36897) was tested. Which log2 fold change did it give?
Its log2 fold change is -0.083.

Which log2 fold change does the source give for STK38L (UniProt Q9Y2H1) here?
Its log2 fold change is 0.02.

For STARD3 (UniProt Q14849), which log2 fold change is on record?
Its log2 fold change is -0.021.

Which log2 fold change does the source give for SRC isoform 2 (UniProt P12931) here?
The log2 fold change was 0.079.

With SRSF6 (UniProt Q13247) as the target, how does the log2 fold change read?
Its log2 fold change is 0.084.

With TEX30 (UniProt Q5JUR7) as the target, how does the log2 fold change read?
The log2 fold change was 0.121.

With TFAM (UniProt Q00059) as the target, how does the log2 fold change read?
Its log2 fold change is 0.005.

For SLC39A11 (UniProt Q8N1S5), which log2 fold change is on record?
The log2 fold change was -0.063.

Which log2 fold change does the source give for TM9SF4 (UniProt Q92544) here?
Its log2 fold change is 0.146.

SLC25A38 (UniProt Q96DW6) was tested. Which log2 fold change did it give?
Its log2 fold change is -0.096.

How did the log2 fold change turn out when SSBP4 (UniProt Q9BWG4) was run?
The log2 fold change was -0.107.

Which log2 fold change does the source give for TAOK3 (UniProt Q9H2K8) here?
The log2 fold change was 0.036.

With SRI (UniProt P30626) as the target, how does the log2 fold change read?
The log2 fold change was -0.044.

With SNX15 (UniProt Q9NRS6) as the target, how does the log2 fold change read?
Its log2 fold change is 0.436 (active).

With SRXN1 (UniProt Q9BYN0) as the target, how does the log2 fold change read?
Its log2 fold change is -0.24.

With STX7 (UniProt O15400) as the target, how does the log2 fold change read?
Its log2 fold change is -0.093.

Which log2 fold change does the source give for SMARCA4 (UniProt P51532) here?
The log2 fold change was 0.038.

TATDN2 (UniProt Q93075) was tested. Which log2 fold change did it give?
The log2 fold change was 0.004.

Which log2 fold change does the source give for TACC2 (UniProt O95359) here?
Its log2 fold change is -0.033.

With SOAT1 (UniProt P35610) as the target, how does the log2 fold change read?
Its log2 fold change is -0.063.

With SP1 (UniProt P08047) as the target, how does the log2 fold change read?
Its log2 fold change is 0.052.
